BRCA1 expr up = increases BRCA1 expression; MCF7-BRCA1-FFLuc reporter, luminescence, 48 h; response scale: scaled: vehicle 0%, 10 µM genistein 100%; Potency, µM (series often up to 46.1 µM), hits mostly activators; 1.1% of 380,000 active; AID 624202; also: nearly all actives have a fitted effect of over 80% in size
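First, MCF7-BRCA1-FFLuc cells (2000/well) attach for 2 h; next, compounds are pin-added and incubated 48 h at 37 °C; finally, luciferase reagent is added and luminescence read after 15 min.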
A-T KAP1 phos = potential ataxia-telangiectasia treatments restoring KAP-1 phosphorylation | F2112 A-T fibroblasts, KAP-1 phosphorylation AlphaLISA; neocarzinostatin DNA damage 30 min before lysis | Potency, µM (series often up to 57.5 µM), usual class: activators | 0.19% of 320,000 active | AID 485349; also: nearly all actives have a fitted effect of over 45% in size
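ATM-like activity read as KAP-1 phosphorylation via AlphaLISA donor/acceptor antibody pairs after lysis and 6 hr at 25C. Cells were ATM-null patient fibroblasts (F2112, hTERT), dosed 60 min, then exposed to the DSB inducer NCS for 30 min.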
Akt phos inh = Akt phosphorylation inhibition | Neuro2A IGF-stimulated pAkt S473 HTRF, 20 min; hits give low values | activity change, % for hits at 50 µM | 0.32% of 360,000 active | AID 651550; in the data active = activity change below about -80%; inconclusive = mostly about -51% to -80%
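Neuro2A cells in DMEM with 0.5% FBS, overnight at 37 deg C, given compound at single 50 µM final, then IGF (6 nM final) for 20 min at 37 deg C. Lysed; phospho-Akt Ser473 by HTRF after 24 h, 665/615 ratio.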
CCT modulator = cytosolic chaperonin activity modulation | purified chaperonin ATPase assay, HTRF ADP detection, 30 min | activity change, % (test concentration not listed), hits read low | 0.3% of 360,000 active | AID 651819; in the data active = activity change below about -30%
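Nucleotide hydrolysis assay: TRiC at 20–40 nM final (set by batch activity) with 10 uM ATP, 30 min at 37 °C, in presence of 76 uM compound. Detection by competitive ADP HTRF, 30 min ambient.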
MmCpn inh = blocks the Methanococcus maripaludis chaperonin Mm-Cpn. purified Mm-Cpn ATPase, ADP Transcreener TR-FRET. Potency, µM (highest dose often 76.9 µM), actives largely listed as inhibitors. 0.031% of 330,000 active. AID 504842; also: nearly all actives have a fitted effect of over 80% in size
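TR-FRET (320 nm excitation; 590 and 665 nm emission) reports ADP made from 10 uM ATP by 25 nM enzyme; compounds were preincubated 10 min, reaction run 30 min, both at 37°C.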
Of the large screens only hits and unclear results are named; the others gave an inactive call. A selection: hits, their analogues and other compounds. The true share with any hit is near 1.8%. Unless noted, calls follow the shape of the dose curve; as a rule, active = well fitted curve in the direction sought with a large enough effect; inconclusive = small, poorly fitted or top-dose-only effect, or another doubt; inactive = no such curve, though single readings can be large; an effect the other way counts as inactive or inconclusive.

CCCn1cnc2cc(NCc3cccc(OC)c3)ccc21	BRCA1 expr up 5µM
CN(C)S(=O)(=O)c1cccc(C(=O)N=C2N=C3C=CC(Cl)=CN3Cc3ccccc32)c1	BRCA1 expr up inconclusive, A-T KAP1 phos 0.71µM
CCCc1cc(=O)n2[nH]c(C)c(-c3ccccc3OC)c2n1	none (no result: A-T KAP1 phos, MmCpn inh)
CCOc1ccc(CNc2ccc3c(c2)ncn3C)cc1	none
CN(C)S(=O)(=O)c1ccc(NC(=O)CSc2nnc(-c3ccco3)o2)cc1	none
CC1Cc2ccccc2N1C(=O)CN1C(=O)COc2ccccc21 (stereo not given)	none
CC1C(=O)N(Cc2cn(CCC3OCCCO3)nn2)CCS(=O)(=O)N1Cc1ccc(-c2ccncc2)cc1 (stereo not given)	none (no result: A-T KAP1 phos, MmCpn inh)
O=[N+]([O-])c1ccc(/C=C/c2cc(Cl)nc3ccccc23)cc1	none (no result: A-T KAP1 phos, Akt phos inh, CCT modulator, MmCpn inh)
COc1cccc(CNc2nc(Cl)nc3nc[nH]c23)c1	none (no result: A-T KAP1 phos, Akt phos inh, CCT modulator, MmCpn inh)
O=C(Nc1ccon1)c1ccc(S(=O)(=O)N2CCCCCC2)cc1	Akt phos inh -116%
CC1CCCCC1NC(=S)NC(=O)c1sc2ccccc2c1Cl (stereo not given)	CCT modulator -47, MmCpn inh inconclusive
COc1ccc(C(=O)c2ccsc2N)cc1	BRCA1 expr up 11µM
COc1ccc(C(=O)N[C@H](C(=O)Nc2cccc(S(=O)(=O)N3CCOCC3)c2)C(C)C)cc1	none (no result: A-T KAP1 phos, MmCpn inh)
O=C(COC(=O)c1ccccc1NC(=O)c1ccco1)Nc1ccc2c(c1)OCO2	Akt phos inh -102%
Cc1cc(C)n(CC(O)Cn2c3ccccc3c3ccccc32)n1 (stereo not given)	MmCpn inh inconclusive
Nc1c(-c2ccc(Cl)cc2)nnn1-c1ccccc1	BRCA1 expr up 7.1µM
Cn1c(SCc2ccccc2F)nc2cccnc21	BRCA1 expr up 6.3µM
C(=C\c1ccccc1)/C=N/Nc1nc(N2CCOCC2)nc(N2CCOCC2)n1	none
Nc1c(-c2ccc(Cl)cc2)cnn1-c1ccccc1	BRCA1 expr up inconclusive
O=C1c2ccsc2SCCN1Cc1ccc(Cl)cc1	Akt phos inh -124%
CCOc1ccc(C(=O)COC(=O)c2cccc(-n3cnnn3)c2)cc1	none
O=C(COc1ccc(Cl)cc1Br)NC(=O)NC1CCCC1	BRCA1 expr up 13µM
C[C@]12CC[C@@H]3c4ccc(OC(=O)c5ccccc5)cc4CC[C@H]3[C@@H]1CC[C@@H]2O	A-T KAP1 phos 18µM
COc1cccc(-c2cc(C(=O)NCc3ccco3)no2)c1	BRCA1 expr up 7.9µM
COc1ccc(S(=O)(=O)N(C)CC(=O)NC2CCCC2)cc1Cl	Akt phos inh -110%
CCCCN(C(=O)c1cc(CN2C(=O)c3ccccc3C2=O)ccc1OC)c1c(N)n(CC(C)C)c(=O)[nH]c1=O	CCT modulator -84 (no result: A-T KAP1 phos, MmCpn inh)
Cc1ccccc1NC(=O)CC(C)S(=O)(=O)c1ccc2c(c1)NC(=O)CO2 (stereo not given)	CCT modulator -63
Cn1cnc2cc(NCc3ccc(Cl)cc3)ccc21	BRCA1 expr up 5µM
Cc1ccccc1NC(=S)c1ccc2ccccc2n1	none
S=C(NCCCc1cnc[nH]1)NCCCN(CCc1ccc(Cl)cc1)c1ccc(Br)cn1	none (no result: A-T KAP1 phos, Akt phos inh, CCT modulator, MmCpn inh)
CCOC(=O)C1C(=O)CC(C)(O)C(C(=O)OCC)C1c1cccs1 (stereo not given)	Akt phos inh -109%
CCC(=O)Nc1cccc(-c2cn3ccsc3n2)c1	Akt phos inh -105%
CCOC(=O)c1ccc(NC(=O)CSc2nc(-c3cccs3)cc(C(F)(F)F)c2C#N)cc1	none (no result: A-T KAP1 phos, Akt phos inh, CCT modulator, MmCpn inh)
CC(OC(=O)c1ccccc1OCCOc1ccccc1)C(=O)Nc1ccc(Br)cc1 (stereo not given)	none (no result: A-T KAP1 phos, Akt phos inh, CCT modulator, MmCpn inh)
CN(CC(=O)NC1CCCC1)S(=O)(=O)c1cccc(Cl)c1	none
O=C(CN1C(=O)NC2(CCCCC2)C1=O)Oc1ccc2ccc(=O)oc2c1	none
Cc1cccc(Cc2nnc(CCC(=O)N(C)CCc3ccccc3)o2)c1	BRCA1 expr up 3.5µM
CC(CC(=O)Nc1cccc(F)c1)S(=O)(=O)c1ccc2c(c1)NC(=O)CO2 (stereo not given)	none
Cc1onc(-c2ccccc2)c1C(=O)Nc1nncs1	none
O=C1c2ccsc2SCCN1Cc1ccc(F)cc1	none
O=C(CN1C(=O)CCSc2ccccc21)NC1CCCCC1	CCT modulator -36 (no result: Akt phos inh)
CCOC(=O)c1cc2c(nc1NC(=S)NCc1ccccc1)CCCC2	BRCA1 expr up 4.5µM
Cc1sc2ccccc2[n+]1CCCCBr	none (no result: A-T KAP1 phos, Akt phos inh, CCT modulator, MmCpn inh)
O=C(COc1ccc(Cl)cc1Cl)NC(=O)NC1CCCC1	BRCA1 expr up 4µM
CC(=C/c1ccccc1)/C=N/Nc1nc(N2CCOCC2)nc(N2CCOCC2)n1	CCT modulator -49
Cc1ccc(SCCN2CCC(C(C)(C)C)CCC2=O)cc1 (stereo not given)	BRCA1 expr up inconclusive
CC(C)(C)c1ccc(NC(=O)COC(=O)c2ccccc2OCC(=O)Nc2ccc(Br)cc2)cc1	none (no result: A-T KAP1 phos, Akt phos inh, CCT modulator, MmCpn inh)
O=C(Nc1ccc2c(c1)OCO2)OCc1ccccc1	BRCA1 expr up 2.2µM
CCCCN(C(=O)c1ccc(N2C(=O)c3ccccc3C2=O)cc1)c1c(N)n(CC(C)C)c(=O)[nH]c1=O	none
COc1ccc(/C=C/c2ccnc3ccccc23)cc1	none (no result: A-T KAP1 phos, Akt phos inh, CCT modulator, MmCpn inh)
CN1OC[C@@H]2CN(Cc3cc(Cl)cc(Cl)c3)[C@H](c3cccc(Br)c3)C[C@@H]21	none (no result: A-T KAP1 phos, MmCpn inh)
O=C(NOCc1ccccc1)OCc1ccccc1	BRCA1 expr up 11µM (no result: A-T KAP1 phos, MmCpn inh)
CCn1cnc2cc(NCc3ccc(Br)cc3)ccc21	BRCA1 expr up 4.5µM
O=C1CCN(Cc2ccccc2)CCN1CCSc1ccccc1	BRCA1 expr up 8.9µM
CCOC(=O)N1CCN(S(=O)(=O)c2ccc(C)c(C)c2)CC1	Akt phos inh -99%
CCOC(=O)C1C(=O)CC(C)(O)C(C(=O)OCC)C1c1ccco1 (stereo not given)	none
COc1cc(Cn2c(=O)c3c(OC)c(C)cnc3n(C)c2=O)cc(OC)c1	CCT modulator -52
NC(=O)Nc1cc(Cl)ccc1Cl	CCT modulator -85
Cc1onc(-c2c(F)cccc2Cl)c1C(=O)NCc1ccccn1	Akt phos inh -109%
CN(C)CCn1c(COc2ccccc2)nc2ccccc21	none (no result: A-T KAP1 phos, MmCpn inh)
CCCn1cnc2cc(NCc3ccc(Br)cc3)ccc21	none
Cn1c(COc2ccccc2)nc2ccccc21	BRCA1 expr up 10µM
CN(C)C(=S)c1ccc2ccccc2n1	Akt phos inh -120%
COC(=O)[C@H](CC(C)C)NC(=O)Cn1cnc(C(=O)Nc2ccc(C)c(C)c2)n1	BRCA1 expr up 11µM
CCOC(=O)NC(=O)/C(C#N)=C\Nc1ccc(Cl)cc1Cl	BRCA1 expr up 13µM
O=C(COc1ccc(Br)cc1Cl)NC(=O)NC1CCCC1	BRCA1 expr up inconclusive

Compound activity as filed in PubChem.
